Out of some 400,000 compounds screened, about 2,100 (0.53%) were called active. Roughly 14% stayed inconclusive and do not appear here. No rule for the calls is given here. The list comes from a sample in which actives are over-represented; it also holds similar structures and randomly drawn compounds.
What follows are compounds tested against Ataxin-2 (Homo sapiens) (UniProt Q99700) (assay: qHTS for Inhibitors of ATXN expression.).
Format: functional

Sequence of Ataxin-2 (Homo sapiens) (Q99700 whole entry): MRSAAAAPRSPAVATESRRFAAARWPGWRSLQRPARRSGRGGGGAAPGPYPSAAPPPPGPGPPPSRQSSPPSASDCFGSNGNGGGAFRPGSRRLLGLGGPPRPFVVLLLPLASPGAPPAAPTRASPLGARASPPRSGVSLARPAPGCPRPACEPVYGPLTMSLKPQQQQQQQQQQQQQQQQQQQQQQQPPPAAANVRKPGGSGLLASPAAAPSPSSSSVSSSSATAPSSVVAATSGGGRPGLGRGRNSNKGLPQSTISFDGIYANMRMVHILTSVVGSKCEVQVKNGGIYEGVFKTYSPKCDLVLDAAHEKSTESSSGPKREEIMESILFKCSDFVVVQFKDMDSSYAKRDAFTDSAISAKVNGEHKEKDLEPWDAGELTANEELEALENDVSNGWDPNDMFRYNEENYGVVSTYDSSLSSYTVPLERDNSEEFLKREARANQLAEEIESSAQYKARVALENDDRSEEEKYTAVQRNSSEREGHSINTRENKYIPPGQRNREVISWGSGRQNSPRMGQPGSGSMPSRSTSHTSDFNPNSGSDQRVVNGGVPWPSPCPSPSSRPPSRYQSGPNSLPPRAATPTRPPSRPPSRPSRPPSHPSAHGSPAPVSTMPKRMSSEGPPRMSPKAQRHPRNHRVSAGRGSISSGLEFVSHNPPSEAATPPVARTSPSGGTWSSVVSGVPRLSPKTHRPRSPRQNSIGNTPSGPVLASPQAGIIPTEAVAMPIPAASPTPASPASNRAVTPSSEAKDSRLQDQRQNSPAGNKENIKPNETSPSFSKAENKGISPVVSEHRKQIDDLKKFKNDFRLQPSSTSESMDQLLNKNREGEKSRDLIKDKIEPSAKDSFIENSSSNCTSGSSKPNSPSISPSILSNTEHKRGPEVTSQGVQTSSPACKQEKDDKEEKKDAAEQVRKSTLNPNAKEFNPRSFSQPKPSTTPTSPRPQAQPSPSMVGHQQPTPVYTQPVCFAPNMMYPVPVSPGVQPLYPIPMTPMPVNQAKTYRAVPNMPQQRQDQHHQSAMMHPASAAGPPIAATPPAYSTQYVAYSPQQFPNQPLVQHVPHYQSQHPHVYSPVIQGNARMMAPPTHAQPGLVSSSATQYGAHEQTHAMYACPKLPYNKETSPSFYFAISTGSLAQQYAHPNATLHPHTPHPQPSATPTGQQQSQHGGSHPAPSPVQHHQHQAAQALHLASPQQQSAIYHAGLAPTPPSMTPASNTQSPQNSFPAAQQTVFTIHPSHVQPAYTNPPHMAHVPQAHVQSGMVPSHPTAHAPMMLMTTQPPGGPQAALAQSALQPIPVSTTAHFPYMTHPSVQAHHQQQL

| Structure (SMILES) | Potency |
| --- | --- |
| CCOc1ccc(C(=O)C2CCN(C(=O)c3ccc([N+](=O)[O-])cc3)CC2)cc1 | inactive |
| Cc1ccc(N2CCN(S(=O)(=O)c3nnc(NC(=O)c4ccco4)s3)CC2)cc1 | inactive |
| COc1ccc2c(c1)CCc1cn3ncc(C#N)c3nc1-2 | inactive |
| Cc1ccc(Cn2c(C(=O)O)c(CNCCc3ccco3)c3ccc(C)cc32)cc1 | 39.8 µM (active) |
| CC(C)Oc1ccc(C(=O)/C=C2/C(=O)Nc3ccccc32)cc1 | 39.8 µM (active) |
| Cc1ccc(-c2cn3nc(C)c(C)nc3n2)cc1 | inactive |
| CC[C@@H]1CC=C[C@H]2[C@H]1C(=O)N(Cc1ccccc1)[C@H]2c1ccoc1 | 35.5 µM (active) |
| COc1ccccc1N1CCN(C(=O)Cn2ncc3c2-c2cc(C)ccc2OC3)CC1 | 22.4 µM (active) |
| COc1cc(/C=C(/C#N)c2nc3ccccc3[nH]2)ccc1OCC(=O)Nc1ccccc1C | inactive |
| COc1ccc(CCNC(=O)c2coc(=O)c(Br)c2)cc1 | 20 µM (active) |
| CCCCCCn1c(=O)[nH]c2nc3cc(N)c(C)cc3nc2c1=O | inactive |
| O=C(NC1CCS(=O)(=O)C1)c1cc2c(=O)n3ccccc3nc2n1Cc1ccccc1 (stereo not drawn) | inactive |
| COCc1ccc(C(=O)Nc2ccccc2C(=O)NCc2cccnc2)cc1 | inactive |
| COC(=O)c1cc(CN2CCN(c3ccccc3)CC2)ccc1O | inactive |
| N#Cc1c(-c2ccncc2)cc(-c2ccc(F)cc2)nc1N | inactive |
| COC(=O)c1cc(N2CCN(C)CC2)nc2ccccc12 | inactive |
| O=C(CCNC(=O)Cn1cnc2ccccc2c1=O)NCC1CCCO1 (stereo not drawn) | inactive |
| C=CCC[C@H](Cc1ccc(F)cc1)C(=O)OC[C@H](Cc1c[nH]c2ccccc12)NC(=O)[C@@H](CC=C)CC(=O)NCCO | 28.2 µM (active) |
| Cc1ccccc1N1CCN(Cc2nc(Cc3ccccc3)no2)CC1 | inactive |
| Cc1nc(-c2ccc([N+](=O)[O-])cc2)c(-c2ccccc2)o1 | inactive |
| CC1CCCC(NC(=O)c2ccc3c(SCC(=O)O)c4c(nc3c2)CCC4)C1C (stereo not drawn) | inactive |
| COc1ccc(CCN2C(=O)COc3ccccc3C2C(=O)Nc2ccc3c(c2)OCCO3)cc1OC (stereo not drawn) | 25.1 µM (active) |
| COc1cc(-c2oc3ccc(C)cc3c(=O)c2O)cc(OC)c1OC | inactive |

| Structure (SMILES) | Potency |
| --- | --- |
| Cc1c(Cc2ccccc2)sc(/N=C/c2c(O)ccc3ccccc23)c1C(N)=O | inactive |
| Cc1cccc(NC(=O)CNC(=O)Cn2ncc(Cl)c(Cl)c2=O)c1C | 21.2 µM (active) |
| CC(=O)Oc1ccc(OC(C)=O)c(SCCCCCCl)c1 | inactive |
| O=C(CCCC(=O)NNC(=O)Nc1ccccc1)NNC(=O)Nc1ccccc1 | inactive |
| CCCCc1c(-c2ccc(F)cc2)ncn1CCc1ccccc1OC | 31.6 µM (active) |
| CCc1cc(=O)oc2c(C)c3c(cc12)CN(CCc1ccccc1OC)CO3 | inactive |
| N#Cc1c(-c2ccccc2Cl)c2c([nH]c1=O)-c1ccccc1OC2 | inactive |
| c1ccc2c(Nc3ccc(N4CCOCC4)cc3)nc(N3CCOCC3)nc2c1 | inactive |
| Cc1ccccc1NC(=O)c1cc2c(=O)n3cccc(C)c3nc2s1 | inactive |
| CCOC(=O)c1nnn(-c2nonc2N)c1-c1ccc(Br)cc1 | inactive |
| CC(C)(C)OC(=O)N1CCC(NC(=O)c2[nH]cnc2C(=O)Nc2cccc(Cl)c2)CC1 | 35.5 µM (active) |
| S=C(Nc1ccccc1)Nc1ccc2c[nH]nc2c1 | inactive |
| CC(=O)Nc1ccc(S(=O)(=O)Nc2nc3nc(-c4ccccc4)cc(-c4ccccc4)n3n2)cc1 | inactive |
| O=C(COc1ccc(Cl)cc1)N(Cc1cccs1)C1CCS(=O)(=O)C1 (stereo not drawn) | inactive |
| COc1cccc(C=C(C(C)=O)C(=O)c2ccccc2)c1 | 31.6 µM (active) |
| C[C@H](O)[C@@H]1C(=O)N2CCc3c([nH]c4ccccc34)[C@@H]2C[C@@H]1N(C)C(=O)c1ccco1 | inactive |
| COc1ccc(OC)c(NC(=O)CSc2c3c(nc4ccccc24)CCCC3)c1 | 39.8 µM (active) |
| O=C(COc1ccc(Br)cc1)N1CCc2ccccc21 | inactive |
| O=C1CCC(=O)N1c1nc2n(n1)C(c1ccccc1)C=C(c1ccc(Br)cc1)N2 (stereo not drawn) | inactive |
| COc1ccc(-c2cc3ccc(O)cc3oc2=O)cc1OC | inactive |
| CC(=O)CC1OC(O)=C(Br)/C1=N/Cc1ccccc1 (stereo not drawn) | 20 µM (active) |
| O=C(C=Cc1ccccc1F)c1ccccc1 | 31.6 µM (active) |
| CN(C)CC(CCC(CN(C)C)C(O)(c1ccccc1)c1ccccc1)C(O)(c1ccccc1)c1ccccc1 (stereo not drawn) | 28.2 µM (active) |

| Structure (SMILES) | Potency |
| --- | --- |
| Cc1oc(-c2cccc(NC(=O)c3ccccn3)c2)nc1CNC(=O)C#Cc1ccccc1 | inactive |
| COc1ccc(-c2cc(=O)oc3cc(OC(=O)C4CCCCC4)ccc23)cc1 | inactive |
| Cn1c2nc(=O)[nH]c(=O)c-2cc2ccccc21 | inactive |
| N#C/C(=C\c1cc(Cl)cc(Cl)c1O)C(=O)NC1CCCCC1 | inactive |
| COc1ccc(C2CC(c3cccs3)=NN2c2ccc(C=O)cc2)cc1 (stereo not drawn) | inactive |
| COC(=O)[C@@H]1CCCN1C(=O)c1cnn(-c2ncc3c(n2)-c2ccccc2CCC3)c1C1CC1 | inactive |
| Fc1ccc(N2N=C(c3cccs3)CC2c2ccccc2)cc1 (stereo not drawn) | inactive |
| Cc1cccc(N2CCN(C(=O)Cn3ncc4c3-c3cc(C)ccc3OC4)CC2C)c1 (stereo not drawn) | 39.8 µM (active) |
| Cc1cccn2c(=O)c3cc(C(=O)NCC4CCCO4)c(=N)n(CCc4ccccc4)c3nc12 (stereo not drawn) | inactive |
| Cc1nc(N)c(Br)c(C)c1Br | inactive |
| COc1cccc2c1C(=O)c1c(O)c3c(c(O)c1C2=O)C[C@](O)(C(C)=O)C[C@H]3O[C@@H]1C[C@H](N)[C@H](O)[C@H](C)O1 | 1 µM (active) |
| COc1ccc(-c2nnc(-c3ccc(F)cc3)o2)cc1 | inactive |
| Cc1ccsc1C(=O)OCC(=O)Nc1cccc(F)c1 | inactive |
| CCOC(=O)/C(C#N)=C1\CC2CCC1(C)C2(C)C (stereo not drawn) | inactive |
| c1cc2c3c(cccc3c1)NC1(CCC3(CC1)Nc1cccc4cccc(c14)N3)N2 | 35.5 µM (active) |
| C/N=c1\scc(-c2ccc(OC)cc2)n1/N=C(\C)c1cccnc1 | inactive |
| COCCCN=C(S)N1CCN(c2nc(-c3cccc(OC)c3)cs2)CC1 | inactive |
| Cc1ccc(S(=O)(=O)NC(C(=O)Oc2cc3oc(=O)cc(C)c3cc2Cl)C(C)C)cc1 (stereo not drawn) | inactive |
| CCCS(=O)(=O)c1nc(S(=O)(=O)c2ccc(C)cc2)c(N2CCN(CCO)CC2)s1 | inactive |
| CC(=O)c1ccccc1NC(=O)c1cc(S(=O)(=O)N2CCOCC2)ccc1N1CCCC1 | inactive |
| Cc1cccc(-n2cnc3cc(C(=O)NCCN4CCOCC4)ccc32)c1 | inactive |
| CCOC(=O)c1c(C)oc2c1c(C(c1ccccc1)N1CCOCC1)c(O)c1ccccc12 (stereo not drawn) | 39.8 µM (active) |

Reference: ChEMBL document CHEMBL1201862, “PubChem BioAssay data set” (2004)
